Only some compounds are listed: those with a hit (about 31% of all), similar ones and a draw of the others.
CYP2C9 inhib = blocks human cytochrome P450 2C9; P11712; inhibition, % at 5 µM; CYP2C9 Supersomes, luciferin-H conversion, luminescence; 20% of 96,000 active;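 active = blocking of liver enzyme CYP2C9 beyond about 50% at 5 µM, limit read from the data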
Target sequence (P11712 whole entry, looked up): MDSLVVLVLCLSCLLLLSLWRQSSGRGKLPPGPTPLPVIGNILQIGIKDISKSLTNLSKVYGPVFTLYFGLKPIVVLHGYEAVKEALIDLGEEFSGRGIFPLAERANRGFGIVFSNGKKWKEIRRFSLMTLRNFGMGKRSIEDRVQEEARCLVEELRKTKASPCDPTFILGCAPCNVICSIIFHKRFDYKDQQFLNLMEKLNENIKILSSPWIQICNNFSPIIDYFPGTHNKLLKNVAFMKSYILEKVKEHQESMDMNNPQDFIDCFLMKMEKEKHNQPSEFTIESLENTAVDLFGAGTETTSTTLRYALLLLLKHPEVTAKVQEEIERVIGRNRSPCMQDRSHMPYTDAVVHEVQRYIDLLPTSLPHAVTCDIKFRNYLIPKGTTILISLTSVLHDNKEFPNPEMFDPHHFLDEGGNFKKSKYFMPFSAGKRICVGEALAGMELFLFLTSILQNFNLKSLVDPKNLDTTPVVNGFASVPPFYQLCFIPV
CYP2C19 act = cytochrome P450 2C19 (human) activation; recombinant CYP2C19, luciferin-H EGE luminescence; stronger effect = higher value; 0 = fully inhibited enzyme, 1 = untreated enzyme; activation factor at 5 µM; 96,000 tested, under 10 active;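 active = activation factor of at least 2 at 5 µM in the primary screen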;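 note: 0 = wells with 2.5 mM tranylcypromine and 1 = vehicle-only wells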
CYP2C9 act = increases human cytochrome P450 2C9 activity; 1.4% of 96,000 active; AID 1024; activation factor at 5 µM; P11712; recombinant CYP2C9, luciferin-H conversion, luminescence; stronger effect = higher value; factor 1 = untreated enzyme, 0 = blocked;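 active = activation factor of 2 or more for CYP2C9 at a 5 µM dose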;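 note: 0 = sulfaphenazole-blocked wells and 1 = vehicle-only wells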
CYP2C19 inh = inhibitors of human CYP2C19 | CYP2C19 Supersomes, luciferin-H EGE luminescence, 30 min | AID 778 | 21% of 96,000 active | inhibition, % at 5 µM | P33261;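 active = CYP2C19 inhibition above a set limit at 5 µM in the primary screen, cut at about 50% in these data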;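 note: plate controls were negative control wells for no effect and 2.5 mM tranylcypromine positive control for full effect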
* hit, by the source's call.

SMILES	CYP2C9 inhib	CYP2C19 act	CYP2C9 act	CYP2C19 inh
CCN1CCN(C(c2cccs2)C(C)NC(=O)c2ccccc2F)CC1 (stereo not drawn)	59*	0.9	0.4	8
Cc1ccc(OCCNS(=O)(=O)c2ccc(N3CCCC3=O)cc2)cc1C	40	0.7	0.6	30
O=C(NCCCN=C1NS(=O)(=O)c2ccccc21)c1ccc(S(=O)(=O)N2CCCCC2)cc1	54*	0.8	0.5	19
Cc1ccc(N(C(=O)CCC(=O)Nc2cc(C)on2)C(C(=O)NC2CCCC2)c2ccncc2)cc1 (stereo not drawn)	69*	0.4	0.3	64*
CCc1cccc(NC2c3ccccc3C(=O)N2c2ccc(C)cn2)c1 (stereo not drawn)	50*	0.2	0.5	85*
Nc1ccc(C(=O)OCCCc2nc3ccccc3[nH]2)cc1	19	0.5	0.8	51*
CCN(CCNC(=O)CN(C)S(=O)(=O)c1cccc2nsnc12)c1ccccc1	59*	0.1	0.4	89*
CC(C)N(C(=O)COC(=O)c1cc(Cl)cc(Cl)c1N)C(C)C	66*	0.2	0.3	83*
CCOc1cc(S(=O)(=O)N2CCC(C(N)=O)CC2)ccc1F	-10	1.1	1.1	-7
O=C(CSc1nnnn1-c1ccc2c(c1)OCO2)NCc1cccs1	2	0.5	1	49
O=C(NCCc1ccncc1)c1ccccc1F	57*	0.2	0.4	81*
Cc1cc(=O)oc(C)c1C(=O)n1nc(C)c2c1C[C@@H]1[C@H]2C1(C)C	62*	0.7	0.4	31
COc1cccc(NC(=O)CSc2nnc(Cc3cccn3C)n2-c2ccc(F)cc2)c1	84*	1.1	0.2	-14
CCOC(=O)CN1C(=O)SC(CC(=O)Nc2nccs2)C1=O (stereo not drawn)	35	0.7	0.7	27
COc1cc(NC(=O)C2CCCCN2)ccc1OCC(C)C (stereo not drawn)	-4	1.1	1	-11
Cn1c(C(=O)O)c(CC(=O)Nc2ccc(F)cc2F)c2ccccc21	95*	0.2	0	78*
CCOc1ccccc1N1CSC2=C(C#N)C(c3c(OC)ccc4ccccc34)CC(=O)N2C1 (stereo not drawn)	100*	0.2	0	75*
O=C(O)CCc1ccc(S(=O)(=O)NCCc2ccccc2)cc1	2	1.2	1	-16
Clc1cccc(Cl)c1CSc1nnc(/C=C/c2ccccc2)o1	8	0.8	0.9	24
CCn1c(N)c(C(=O)NCCCOC)sc1=S	16	0.8	0.8	20
COc1cc(S(=O)(=O)NCC2COCCO2)ccc1-n1cnnn1 (stereo not drawn)	8	0.7	0.9	28
Cc1ccc(Nc2nc(N)nc(CSc3nnc(-c4ccncc4)o3)n2)cc1	10	1	0.9	4
Cc1ccc(CCNC(=O)C2CCN(C(=O)N(C)C)CC2)cc1	11	0.9	0.9	5
COC(=O)c1ccc(C2C(C#N)=C(C)NC3=C2C(=O)CC(C)(C)C3)cc1 (stereo not drawn)	36	0.8	0.6	24
c1cn2cc(-c3ccc4c(c3)OCO4)nc2s1	10	0.9	0.9	13
SMILES	CYP2C9 inhib	CYP2C19 act	CYP2C9 act	CYP2C19 inh
Cc1cccc(C)c1NC(=O)C(NC=O)c1ccccc1Cl (stereo not drawn)	8	0.6	0.9	39
O=C1CCC(=O)N1CNc1cccnc1	-3	1	1	-2
O=C(C1CC1)N1CCc2cc(S(=O)(=O)N3CCOCC3)ccc21	-10	0.9	1.1	14
CCC(CC)C(=O)OCC(=O)NC12CC3CC(CC(C3)C1)C2	34	0.1	0.7	94*
COc1ccc(C(=O)/C=C/c2ccccc2C(F)(F)F)cc1	-90	0.9	1.9	15
COc1ccc(-c2noc(CCC(=O)N(C)c3cccc(C)c3)n2)cc1	83*	0.1	0.2	89*
O=C1c2ccccc2C(=O)N1CCc1nc2ccccc2c(=O)n1Cc1ccco1	80*	0.1	0.2	93*
COc1ccc2nc(NC(=O)Cc3ccc(OC)c(S(=O)(=O)N4CCOCC4)c3)sc2c1	38	0.5	0.6	55*
CCCc1cc(=O)oc2c(C)c(OCC(=O)c3ccc(N4CCCC4)cc3)ccc12	5	1.1	0.9	-10
COC(=O)c1ccc(COc2ncnc3c(Cl)cc(Cl)cc23)o1	62*	0.6	0.4	44
COc1cc(C2C(C#N)=C(N)OC3=C2C(=O)CC(C)(C)C3)ccc1OC(=O)N1CCOCC1 (stereo not drawn)	54*	0.9	0.5	12
CC(C)CN1C(=O)c2ccc(C(=O)NCc3ccc4c(c3)OCO4)cc2C1=O	16	1	0.8	-5
Cn1cnc2c1c(=O)n(CC(O)CO)c(=O)n2C (stereo not drawn)	-2	1	1	-4
O=C(CSc1nnc(NC2CCCCC2)s1)Nc1ccc(N2CCOCC2)cc1	18	1	0.8	-2
O=C(c1ccco1)N1CCN(C(c2ccc(F)cc2)c2nnnn2CC2CCCO2)CC1 (stereo not drawn)	-3	1	1	-4
COc1ccc(CNC(=O)Cn2nc(C(F)(F)F)c3c2CCC3)cc1	-203	0.8	3*	18
O=C(O)CCn1c(=O)c2ccccc2c2ccccc2c1=O	24	0.8	0.8	18
COC(=O)C1C(=O)C2=C(CC1C)NC(C)=C(C(=O)OC(C)C)C2c1ccc(C)o1 (stereo not drawn)	59*	0.8	0.4	21
Cc1cccc(OCC(=O)O/N=C(\N)Cc2ccc(Cl)cc2)c1	-7	1	1.1	1
O=C(CS(=O)(=O)c1ccccc1)Nc1nc(-c2ccccc2)cs1	98*	0.2	0	76*
Cc1ccc(NC2=NC(c3ccc(C)cc3)n3c(nc(C)cc3=O)N2)cc1 (stereo not drawn)	50*	0.3	0.5	71*
COc1ccc(C(N)=O)cc1N	6	1	0.9	-4
COc1cc2c(cc1OC)-c1cc(Nc3ccc4c(c3)OCCO4)nc(=O)n1CC2	67*	0.6	0.3	36
O=C1NC(=Nc2ccccc2)S/C1=C\c1cccn1-c1ccccc1	-67	0.8	1.7	18
COc1ccc(Cl)cc1NC(=S)NCc1ccco1	-100	0.3	2*	71*
SMILES	CYP2C9 inhib	CYP2C19 act	CYP2C9 act	CYP2C19 inh
Cc1cc(N)n(-c2nc(-c3cccnc3)nc3ccccc23)n1	37	0.9	0.6	7
CCn1cc(C(=O)NCc2ccc3c(c2)OCO3)c(=O)c2cc(F)c(N3CCN(C(=O)c4ccco4)CC3)cc21	58*	0.8	0.4	23
CC1(C)c2ccccc2N2CCC(=O)NC21/C=C/c1ccco1 (stereo not drawn)	52*	0.1	0.5	86*
COCCn1c(SCC(=O)Nc2nc(C)c(Cl)cc2Cl)nc2ccccc21	22	0	0.8	96*
N#CC1=C(N)OC2=C(C(=O)CCC2)C1c1ccc(OC(=O)N2CCOCC2)cc1 (stereo not drawn)	25	1	0.8	-5
CSc1nsc(NC(=O)Cc2ccccc2)n1	30	0.3	0.7	65*
CCOC(=O)C(NC(=O)c1ccccc1)(N1CCCC1=O)C(F)(F)F (stereo not drawn)	17	0.5	0.8	53*
OC1(c2ccc3ccccc3c2)CCN(Cc2ccccc2)C1 (stereo not drawn)	19	0.2	0.8	80*
Cn1c(SCc2ccccc2F)nc2cccnc21	25	0.4	0.8	63*
Cc1ccc(S(=O)(=O)N2CCN(C(=O)N3CCOCC3)C2C)cc1 (stereo not drawn)	-28	0.8	1.3	23
CCOC(=O)Cn1c(=O)c2c(nc(N3CCCCC3)n2Cc2ccccc2)n(C)c1=O	31	0.8	0.7	17
O=C(Nc1ccc2c(c1)OCO2)N1CCN(S(=O)(=O)c2ccc(Cl)cc2)CC1	-12	1.2	1.1	-17
